Casp6 inh: inhibitors of human caspase-6; AID 686996; actives 0.53% (n = 350,000); inhibition, % at 12.5 µM; purified caspase-6, Z-VEID-R110 cleavage fluorescence;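 active = mean inhibition across replicates at least about 35%, with every replicate also reaching that limit, limit read from the data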
ALR H2O2 inh: blocks human ALR sulfhydryl oxidase activity. purified ALR, DTT oxidation, H2O2 HRP-luminol luminescence. P55789. inhibition, % (test concentration not listed). actives 3.8% (n = 290,000);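 active = mean replicate inhibition above about 79%, with every replicate also reaching it, limit read from the data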
NSD2 HMT inh: blocks human histone methyltransferase NSD2; O96028; AID 743445; actives 0.54% (n = 310,000); NSD2 peptide methylation, AlphaScreen, 120 min; inhibition, % at 12.5 µM; in the data active = inhibition above about 50%
PglD inh: inhibitors of Campylobacter jejuni PglD acetyltransferase | purified PglD enzyme, DTNB colorimetric CoA detection | AID 602405 | inhibition, % at 12.5 µM | actives 0.098% (n = 360,000); in the data active = inhibition above about 16%, passing the limit was not always enough
Env fusion inh: inhibitors of HIV Env-mediated cell fusion; HeLa-JRFL Env/CEM21 cell fusion, luciferase; inhibition, % at 12.3 µM; actives 1.1% (n = 360,000);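 active = mean replicate inhibition score of at least 50 and every replicate individually at or above 50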
F508del corr: CFTR F508del correction in bronchial cells | CFBE cells, YFP halide quenching; stimulated with forskolin plus potentiator P3; % fluorescence drop versus neutral controls | activity (quench increase), % at 7.58 µM | actives 0.36% (n = 350,000);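 active = mean added fluorescence quench of at least 8% versus neutral control, with both replicates also reaching 8%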;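 note: cells transiently co-express mutant CFTR-F508del with the halide-sensitive YFP; corrector assay measuring rescue of mutant channel to the surface after 24 h compound exposure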
Hits are given with their value; ! = not confirmed by another sample. In the library only some 4.1% were active in any assay of this set; here they are far more common.

How did COc1ccccc1-c1cc(C(F)(F)F)nc(S(=O)(=O)CCCC(=O)NC(C)C)n1 do in these assays?
ALR H2O2 inh: inactive; NSD2 HMT inh: inactive; PglD inh: inactive

What do the screens show for `CO[C@@H]1CN(C)C(=O)c2ccc(NS(=O)(=O)c3cccc(F)c3)cc2OC[C@H](C)NC[C@@H]1C`?
Casp6 inh: inactive; PglD inh: inactive; Env fusion inh: inactive; F508del corr: inactive

How did O=C(C[C@H]1CC[C@@H]2NC[C@H](O)COC[C@H]2O1)NCCN1CCCC1 do in these assays?
Casp6 inh: inactive; F508del corr: inactive

Results for Cc1noc(C)c1NC(=O)N(C)C[C@@H]1Oc2c(NC(=O)CCCCCC(=O)Nc3ccccc3N)cccc2C(=O)N([C@@H](C)CO)C[C@H]1C ?
Casp6 inh: inactive; F508del corr: inactive

Results for O=c1c2c(-c3cccc([N+](=O)[O-])c3)ccnc2[nH]n1-c1ccccc1 ?
Casp6 inh: inactive; ALR H2O2 inh: inactive; NSD2 HMT inh: inactive; PglD inh: inactive; Env fusion inh: inactive; F508del corr: inactive

What do the screens show for `COc1ccccc1CNc1ncnc2cc(Cl)ccc12`?
NSD2 HMT inh: inactive; Env fusion inh: inactive; F508del corr: inactive

How did COc1ccccc1N/N=C/c1c(CO)cnc(C)c1O do in these assays?
ALR H2O2 inh: 99.9; PglD inh: inactive

What do the screens show for `O=C(C[C@@H]1CC[C@H]2[C@@H](COC[C@H](O)CN2C(=O)Nc2cccc(Cl)c2)O1)NCc1ccccc1F`?
Casp6 inh: inactive; PglD inh: inactive; Env fusion inh: inactive; F508del corr: inactive

How did N#CC(C(=O)Nc1cccc(Cl)c1)=C1Nc2ccccc2N1 do in these assays?
ALR H2O2 inh: inactive; NSD2 HMT inh: inactive; PglD inh: inactive

What do the screens show for `CO[C@H]1CN(C)C(=O)c2cc(NS(=O)(=O)CC(F)(F)F)ccc2OC[C@@H](C)N(CCC(F)(F)F)C[C@@H]1C`?
Casp6 inh: inactive; PglD inh: inactive; Env fusion inh: inactive; F508del corr: inactive

How did Nc1ccc2cc3[nH]c4cc(N)ccc4c3nc2c1 do in these assays?
Casp6 inh: inactive; NSD2 HMT inh: inactive; Env fusion inh: 61; F508del corr: inactive

How did CCCCCCSc1cccc(-c2nc3ccc(Cl)cn3c2NCc2ccccc2)c1 do in these assays?
Casp6 inh: inactive; NSD2 HMT inh: inactive; PglD inh: inactive; Env fusion inh: 72.3!; F508del corr: inactive

Results for O=C(CN1C(=O)CCC1=O)Nc1nc(-c2nc3ccccc3s2)cs1 ?
Casp6 inh: inactive; ALR H2O2 inh: 95; PglD inh: inactive; Env fusion inh: inactive; F508del corr: inactive

How did N#Cc1c(NC(=O)CSc2ncccn2)oc(-c2ccccc2)c1-c1ccccc1 do in these assays?
ALR H2O2 inh: inactive; NSD2 HMT inh: inactive; PglD inh: inactive; Env fusion inh: inactive

How did C[C@H]1CN([C@@H](C)CO)S(=O)(=O)c2ccc(-c3ccncc3)cc2O[C@@H]1CN(C)Cc1ccncc1 do in these assays?
Env fusion inh: inactive; F508del corr: inactive

Results for O=C(O)CCc1ccc(S(=O)(=O)Nc2cc(C(F)(F)F)ccc2N2CCCC2)cc1 ?
Casp6 inh: 67; NSD2 HMT inh: inactive; PglD inh: inactive; Env fusion inh: inactive; F508del corr: inactive

Results for CN(C)c1ccc(NC(=O)COC(=O)CNC(=O)c2cccs2)cc1 ?
Casp6 inh: inactive; ALR H2O2 inh: 96; NSD2 HMT inh: inactive; PglD inh: inactive; Env fusion inh: inactive; F508del corr: inactive

How did Cc1c(Cl)cccc1-n1c(-c2cccnc2)n[nH]c1=S do in these assays?
Casp6 inh: inactive; ALR H2O2 inh: 79.6; NSD2 HMT inh: inactive; Env fusion inh: inactive; F508del corr: inactive

How did Cc1c(NC(=S)/C=C2\N(C)c3ccccc3C2(C)C)c(=O)n(-c2ccccc2)n1C do in these assays?
ALR H2O2 inh: 95.4; NSD2 HMT inh: inactive; PglD inh: inactive; Env fusion inh: inactive

Results for CC1CCCN(C(=O)COc2ccc(Nc3ccccc3)cc2)C1 (configuration not stated) ?
Casp6 inh: inactive; ALR H2O2 inh: 98.9; NSD2 HMT inh: inactive; Env fusion inh: inactive; F508del corr: inactive

What do the screens show for `C[C@@H]1CN([C@H](C)CO)C(=O)c2cc(NC(=O)Nc3ccc(F)cc3)ccc2O[C@@H](C)CCCCO[C@@H]1CN(C)Cc1ccc(Cl)c(Cl)c1`?
Casp6 inh: inactive; PglD inh: inactive; Env fusion inh: inactive; F508del corr: inactive

How did CCCC(C(=O)O)n1c(O)c(C=C2N=c3ccccc3=N2)sc1=S (configuration not stated) do in these assays?
Casp6 inh: inactive; ALR H2O2 inh: 89; NSD2 HMT inh: inactive; Env fusion inh: inactive; F508del corr: inactive

Results for C[C@H](O)C#Cc1ccc2c(c1)O[C@@H](CN(C)CC1CCOCC1)[C@H](C)CN([C@H](C)CO)S2(=O)=O ?
PglD inh: inactive; Env fusion inh: inactive; F508del corr: inactive

What do the screens show for `CCCC(=O)Nc1ccc2c(c1)C(=O)N(C)C[C@@H](OC)[C@@H](C)CN(C(=O)CC)[C@@H](C)CO2`?
F508del corr: inactive

What do the screens show for `c1ccc(CCCN2CCN(c3ccccc3)CC2)cc1`?
Casp6 inh: inactive; ALR H2O2 inh: 86; NSD2 HMT inh: inactive; PglD inh: inactive; Env fusion inh: inactive; F508del corr: inactive

How did Cc1cccc(NC(=O)COc2cccc3c2CCN(C)C3=O)c1C do in these assays?
Casp6 inh: inactive; ALR H2O2 inh: inactive; NSD2 HMT inh: inactive; Env fusion inh: inactive; F508del corr: inactive

How did COc1cc(/C=N/Nc2ccc(Cl)c(C(=O)O)c2)ccc1OC(=O)c1ccco1 do in these assays?
Casp6 inh: inactive; ALR H2O2 inh: inactive; NSD2 HMT inh: inactive; PglD inh: inactive; Env fusion inh: inactive; F508del corr: inactive

How did Nc1ccn([C@@H]2O[C@H](C(=O)NCCc3ccc(F)cc3)[C@@H](O)[C@H]2O)c(=O)n1 do in these assays?
Casp6 inh: inactive; PglD inh: inactive; Env fusion inh: inactive; F508del corr: inactive

How did COc1ccc(S(=O)(=O)N2CC[C@@H]3[C@H](CO)N(C)c4ccc(-c5ccc(F)cc5)cc4[C@@H]32)cc1 do in these assays?
Casp6 inh: inactive; PglD inh: inactive; F508del corr: 10.6

How did O=C(CCl)N=c1sccn1Cc1ccccc1Cl do in these assays?
Casp6 inh: inactive; NSD2 HMT inh: inactive; PglD inh: inactive; Env fusion inh: 134; F508del corr: inactive

Results for COc1ccc(C)cc1NC(=O)c1cc(S(=O)(=O)N2CCC3(CC2)OCCO3)ccc1F ?
Casp6 inh: inactive; ALR H2O2 inh: inactive; NSD2 HMT inh: inactive; PglD inh: inactive; Env fusion inh: inactive; F508del corr: inactive

Results for Cc1ccc(-c2ccc([C@H]3[C@H](CO)N4C(=O)CN(C(=O)c5ccncc5)C[C@@H]34)cc2)cc1 ?
Casp6 inh: inactive; F508del corr: inactive

How did CCNC(=O)CCSc1nc2cc(Cl)ccc2o1 do in these assays?
ALR H2O2 inh: 90.3; NSD2 HMT inh: inactive; PglD inh: inactive

How did Cc1cccc(OCc2n[nH]c(=S)n2-c2ccccc2)c1 do in these assays?
Casp6 inh: inactive; ALR H2O2 inh: 76.9; NSD2 HMT inh: inactive; Env fusion inh: inactive; F508del corr: inactive
